# GDH-TPI counter-1 – inhibits GDH-TPI coupling enzymes, artifact for Mtb FBA screen | GDH-TPI coupled enzyme counterscreen, NADH absorbance | inhibition, % at 4.8 µM | 1.2% of 360,000 active | AID 588335; in the data active means inhibition above about 30%;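 further: 0% = DMSO wells and 100% = wells lacking the enzyme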
# Mtb hypoxia inh – inhibitors of hypoxia-regulated fluorescent reporter in Mycobacterium tuberculosis | 0.1% of 300,000 active | M. tuberculosis hypoxia-regulated fluorescent reporter, fluorescence | AID 1159583 | fluorescence inhibition, % (concentration not given with the values); in the data active means fluorescence inhibition mostly above about 23%, no sharp cut-off; inactive means mostly below about 17%
# BioA inh – blocks M. tuberculosis BioA enzyme activity | purified M. tuberculosis BioA enzyme, plate reader | inhibition, % at 9.99 µM | 0.096% of 360,000 active | AID 602481; in the data active means inhibition above about 40%
# FadD28 binding – M. tuberculosis FadD28 bisubstrate binding inhibition | FadD28 bisubstrate probe binding, fluorescence polarization | inhibition, % at 12.5 µM | 0.22% of 360,000 active; in the data active means inhibition above about 8.5%, passing the limit was not always enough
# FBA Mtb inh – Mtb fructose-bisphosphate aldolase inhibition | 2.3% of 360,000 active | inhibition, % at 1 µM | purified M. tuberculosis FBA, fluorescence read-out;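 further: 0% = vehicle and 100% = reference inhibitor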
# Target sequence (P9WQA3 whole entry, looked up): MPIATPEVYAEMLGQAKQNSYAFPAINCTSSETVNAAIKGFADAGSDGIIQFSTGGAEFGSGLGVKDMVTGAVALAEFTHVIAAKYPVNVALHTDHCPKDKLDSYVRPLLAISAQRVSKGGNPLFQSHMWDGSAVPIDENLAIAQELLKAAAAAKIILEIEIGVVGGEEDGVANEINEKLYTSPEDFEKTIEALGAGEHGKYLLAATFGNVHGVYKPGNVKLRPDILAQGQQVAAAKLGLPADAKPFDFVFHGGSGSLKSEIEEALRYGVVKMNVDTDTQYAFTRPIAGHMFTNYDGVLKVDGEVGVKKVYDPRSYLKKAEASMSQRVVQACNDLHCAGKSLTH
# Mtb FBA inh conf – confirmation of M. tuberculosis fructose-bisphosphate aldolase inhibitors | shares compounds with FBA Mtb inh | purified M. tuberculosis FBA, fluorescence read-out | inhibition, % at 1 µM | 78% of 5,600 active;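 further: 0% = vehicle wells and 100% = reference inhibitor wells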
# GDH-TPI counter-2 – inhibits GDH-TPI coupling enzymes, flagging Mtb FBA hits; shares compounds with FBA Mtb inh; inhibition, % at 1 µM; GDH-TPI coupled enzyme counterscreen, fluorescence; 81% of 5,600 active; in the data active means inhibition above about 10%
# GDH-TPI DR – inhibits GDH-TPI coupling enzymes in dose response; shares compounds with FBA Mtb inh; GDH-TPI coupled enzyme assay, fluorescence, artifact counterscreen; IC50, µM; 79% of 170 active; call rule not given here
# * hit, by the source's call; / = not tested or not shown; + = active, no number; ! = a repeat was not active. Shown are actives, neighbours in structure and some others; about 2.9% of the full set was active somewhere. Unless noted, no stated cut-off is given here; in the data, active means inhibition above about 27%; inactive means the rest.
SMILES,GDH-TPI counter-1,Mtb hypoxia inh,BioA inh,FadD28 binding,FBA Mtb inh,Mtb FBA inh conf,GDH-TPI counter-2,others
C[C@H]1CN([C@@H](C)CO)C(=O)c2cccc(NS(=O)(=O)c3cn(C)cn3)c2O[C@@H]1CN(C)C(=O)NC1CCCCC1,/,/,-1.2,/,/,/,/,
c1cnc2cc(-c3ccsc3)ncc2c1,15.1,8.8,1.8,-1.9,28.7*,8.0,4.8,
C[C@H]1CN([C@@H](C)CO)C(=O)c2cc(NC(=O)Nc3ccccc3)ccc2O[C@H]1CN(C)S(=O)(=O)c1ccc(F)cc1,/,/,2.3,/,/,/,/,
O=c1c2c(nc3c(-c4ccccc4)c[nH]n13)CCC2,9.9,13.1,15.5,-2.3,42.6*,59.0*,37.8*,
CN(C)CC(=O)Nc1ccc2c(c1)[C@H]1C[C@@H](CC(=O)N3CCc4ccccc4C3)O[C@@H](CO)[C@H]1O2,/,/,-0.2,/,/,/,/,
Cc1ccc2c(c1)COc1c3ccc(C(=O)N[C@@H](C)CO)cc3nn1-2,21.0,/,-2.7,-1.0,33.7*,+,+,
Nc1c(C(=O)Nc2ccccc2)c2nc3ccccc3nc2n1CCCN1CCOCC1,11.7,15.1,-0.1,-27.2,5.4,/,/,
COC(=O)/C(C#N)=C/c1c(N2CCN(c3ccc(OC)cc3)CC2)nc2c(C)cccn2c1=O,7.1,4.5,0.1,0.6,-3.6,/,/,
CN(C)CCNC(=O)c1cccn(Cc2cc(C(F)(F)F)cc(C(F)(F)F)c2)c1=O,12.3,8.2,/,-2.3,61.5*,1.9,-2.1,
COc1ccc(C(=O)NN/C(=N/S(=O)(=O)c2ccc(C)cc2)c2ccccc2)cc1,6.5,22.1,/,-0.5,58.6*,+,+,
Nc1cc2nn(-c3ccccc3)nc2cc1Cl,7.7,7.0,/,-1.1,36.2*,109.0*,88.5*,
CC(=O)n1cc(/C=N/NC(=O)c2ccccc2O)c2ccccc21,16.9,/,/,-12.5,-1.9,/,/,
CCCCn1nc2cc(C(=O)NCc3ccco3)ccc2c1OCC,10.1,15.7,1.5,0.5,27.2*,-2.7,-4.9,
Cc1ccc(S(=O)(=O)N(C)C[C@H]2Oc3ccc(NC(=O)CCCCCC(=O)Nc4ccccc4N)cc3CC(=O)N([C@@H](C)CO)C[C@H]2C)cc1,/,/,-0.2,/,/,/,/,
CCC(=O)N(Cc1ccco1)Cc1cc2cc3c(cc2[nH]c1=O)OCO3,11.5,6.5,/,0.4,39.7*,+,152.1*,
C[C@H](CO)N1C[C@H](C)[C@H](CN(C)S(=O)(=O)c2ccc(C#N)cc2)OCc2ccccc2-c2c(n(C)c3ccccc23)C1=O,/,/,-1.8,/,/,/,/,
COc1ccc(-c2c(C)nc3c(-c4ccccn4)cnn3c2N)cc1,23.5,5.7,6.0,1.4,27.3*,67.6*,66.9*,
CN(C)C(=O)c1cccn(Cc2ccc(C(F)(F)F)cc2)c1=O,6.0,17.5,-0.8,-0.9,0.9,/,/,
C[C@@H]1CN([C@H](C)CO)C(=O)c2cc(C#Cc3ccncc3)cnc2O[C@@H]1CN(C)C(=O)c1ccccc1F,/,/,-4.6,/,/,/,/,
O=C(CCCOc1ccc(Cl)cc1Cl)Nc1ccc(O)cc1C(=O)O,25.9,14.3,3.6,2.3,30.2*,+,+,
CCOC(=O)c1ccc(C(=O)OCC)c(NC(=S)Nc2ccc([N+](=O)[O-])cc2OC)c1,19.5,0.4,2.4,-3.3,31.5*,-4.2,-5.8,
Cc1ccc(S(=O)(=O)Nc2ccc3c(c2)CC(=O)N([C@H](C)CO)C[C@@H](C)[C@H](CN(C)C)O3)cc1,/,/,2.1,/,/,/,/,
COc1ccccc1S(=O)(=O)N[C@H]1C=C[C@@H](CC(=O)NCc2cc(F)cc(F)c2)O[C@@H]1CO,/,/,-2.6,/,/,/,/,
COc1ccccc1CCC(=O)Nc1ccc2c(c1)c(=O)n(C)n2Cc1ccc(F)cc1,9.7,/,1.1,-0.8,105.1*,94.4*,77.3*,
CCc1cc(=O)oc2cc(C)cc(OC(C)C(=O)NCCCN3CCCC3=O)c12 (stereo not given),-2.2,0.7,/,-4.0,86.7*,0.7,1.0,
SMILES,GDH-TPI counter-1,Mtb hypoxia inh,BioA inh,FadD28 binding,FBA Mtb inh,Mtb FBA inh conf,GDH-TPI counter-2,others
COc1ccc(-c2ccc(C(=O)NCc3ccncc3)c3occc23)c(C)c1,-8.0,/,4.1,-21.9,110.6*,+,+,
Cc1ccc(-n2c(=O)c3c(c4cc(C)ccc4n3C)n(CC(=O)NCC3CCCO3)c2=O)cc1 (stereo not given),15.9,/,-1.5,-2.1,62.9*,53.7*,50.0*,
CC(=O)n1cc([C@H]2C=C(C(=O)N3CCCCCCC3)O[C@@H](OCCCCO)C2)c2ccccc21,/,/,-0.2,/,/,/,/,
Oc1ccc(C2CNCCc3c2cc(O)c(O)c3Cl)cc1 (stereo not given),-0.5,4.2,-0.5,-0.8,40.3*!,-2.5,-6.6,
O=C(O)c1ccc(CNc2ccccc2C(=O)O)cc1,11.2,7.5,-2.7,0.2,15.6,/,/,
COCC#Cc1cnc2c(c1)C(=O)N([C@H](C)CO)C[C@@H](C)[C@@H](CN(C)C(=O)c1cccc(F)c1)O2,/,/,0.5,/,/,/,/,
